Source: PubChem BioAssay (Tox21)
Values joined by “and” are separate entries in the source; they are usually repeats but may differ in a detail not shown here. Equal entries are not always repeated. Inconclusive results are not listed. A structure can be active in one record and inactive in another. Active and inactive are the calls of the source. Unless noted, calls follow the shape of the full dose curve.

Tests used:
[1] = Nuclear factor erythroid 2-related factor 2/antioxidant responsive element (Nrf2/ARE) small molecule agonists: qHTS cell viability counter screen in human keratinocytes (AID 1919968; active = well fitted curve in the direction sought with a large enough effect in the repeat runs; an effect the other way counts as inactive or inconclusive; also: nearly all actives have a fitted effect of over 55% in size; also: potency is read from the fitted curve at half-maximal effect)
In short: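 HaCaT ARE reporter line, 1,500 cells/well; 5 h settle, 37 C/5% CO2; cpd in DMSO pinned; 23 h exposure; CellTiter-Fluor, 1 h; fluorescence.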

[2] = Nuclear factor erythroid 2-related factor 2/antioxidant responsive element (Nrf2/ARE) small molecule agonists: luciferase reporter gene qHTS assay in human keratinocytes (AID 1919969); also: nearly all actives have a fitted effect of over 35% in size; also: potency is read from the fitted curve at half-maximal effect
[3] = molecular target: Gonadotropin-releasing hormone receptor (Homo sapiens) (UniProt P30968); assay: Human gonadotropin-releasing hormone receptor (GnRHR) small molecule agonists, calcium flux assay in GnRHR-HEK293 cells (AID 1920063); also: nearly all actives have a fitted effect of over 35% in size
Sequence of Gonadotropin-releasing hormone receptor (Homo sapiens) (P30968 whole entry, looked up): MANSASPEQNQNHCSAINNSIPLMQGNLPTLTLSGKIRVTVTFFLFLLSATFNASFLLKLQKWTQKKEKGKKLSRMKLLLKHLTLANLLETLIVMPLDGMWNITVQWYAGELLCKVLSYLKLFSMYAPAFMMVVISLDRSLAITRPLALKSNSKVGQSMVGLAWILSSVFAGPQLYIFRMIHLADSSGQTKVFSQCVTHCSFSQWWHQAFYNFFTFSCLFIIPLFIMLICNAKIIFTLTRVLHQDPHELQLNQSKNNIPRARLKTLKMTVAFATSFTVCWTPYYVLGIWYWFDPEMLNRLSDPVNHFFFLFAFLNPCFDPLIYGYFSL
In short: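 GnRHR-HEK293, 1500 cells/well, 18 h 37 C/5% CO2; Ca dye 1 h 37 C; cpd pinned (DMSO), agonist mode; kinetic FL 480/540, 3 min, 1 s reads; 15 conc, n=3.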

[4] = molecular target: KiSS-1 receptor (Homo sapiens) (UniProt Q969F8); assay: Human kisspeptin (KISS1R) small molecule agonists, calcium flux assay in KISS1R-HEK293 cells (AID 1920064; active = well fitted curve in the direction sought with a large enough effect in the repeat runs; an effect the other way counts as inactive or inconclusive)
Sequence of KiSS-1 receptor (Homo sapiens) (Q969F8 whole entry, looked up): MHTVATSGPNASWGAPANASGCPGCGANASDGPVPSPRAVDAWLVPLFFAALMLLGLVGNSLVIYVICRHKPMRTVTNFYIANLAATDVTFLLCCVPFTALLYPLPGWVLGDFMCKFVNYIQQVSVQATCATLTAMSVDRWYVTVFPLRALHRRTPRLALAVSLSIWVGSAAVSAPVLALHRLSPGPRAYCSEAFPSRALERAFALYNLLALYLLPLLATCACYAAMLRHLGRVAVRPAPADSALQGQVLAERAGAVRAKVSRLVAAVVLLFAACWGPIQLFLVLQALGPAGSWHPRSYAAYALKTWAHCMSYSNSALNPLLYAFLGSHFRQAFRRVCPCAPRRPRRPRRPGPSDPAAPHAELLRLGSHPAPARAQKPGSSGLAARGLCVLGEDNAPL
In short: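 Stable human KISS1R HEK293 line; 18 h plating, 37 C/5% CO2; calcium dye 1 h 37 C; compound pin transfer; kinetic fluorescence Ex/Em 480/540, 3 min.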

[5] = G protein-coupled receptor (GPCR) small molecule agonists, calcium flux assay: HEK293 wild type cell line counter screen (AID 1920065)
In short: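 Kinetic fluorescence at Ex/Em 480/540, recorded every second over 3 min, served as the read-out after compound addition. Each compound was tested at 15 concentrations in triplicate on cells pre-loaded with calcium dye for 1 h.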

[6] = p53 small molecule agonists, cell-based qHTS assay with rat liver microsomes (AID 1963578)
In short: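 Fluorescence from a beta-lactamase reporter under a p53 response element was measured after cells had been incubated 16 h at 37 C with test compound and rat liver microsomes plus NADPH (0.5 mg/mL final each).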

[7] = p53 small molecule agonists, cell-based qHTS assay with human liver microsomes: qHTS cell viability counter screen (AID 1963579); also: nearly all actives have a fitted effect of over 45% in size; also: potency is read from the fitted curve at half-maximal effect
In short: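 Seed p53RE-bla cells at 4,000 per well; incubate 5 h at 37 C; add compound, human liver microsomes and NADPH; incubate 16 h at 37 C; add CellTiter-Glo; after 30 min at room temperature, read luminescence.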

[8] = cAMP Responsive Elements (CRE) small molecule agonists, cell-based qHTS assay (AID 1963590)
In short: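 HEK 293T CRE-bla, 2,000 cells/well, 18 h preincubation 37 C/5% CO2; cpds (DMSO) pinned, 3 h; LiveBLAzer B/G FRET substrate, 2 h RT.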

[9] = molecular target: Beta-2 adrenergic receptor (Homo sapiens) (UniProt P07550); assay: Adrenergic beta2 receptor (ADRB2) small molecule antagonists, cell-based qHTS assay (AID 1963592); also: series mostly up to about 92 µM; nearly all actives have a fitted effect of over 50% in size
Sequence of Beta-2 adrenergic receptor (Homo sapiens) (P07550 whole entry, looked up): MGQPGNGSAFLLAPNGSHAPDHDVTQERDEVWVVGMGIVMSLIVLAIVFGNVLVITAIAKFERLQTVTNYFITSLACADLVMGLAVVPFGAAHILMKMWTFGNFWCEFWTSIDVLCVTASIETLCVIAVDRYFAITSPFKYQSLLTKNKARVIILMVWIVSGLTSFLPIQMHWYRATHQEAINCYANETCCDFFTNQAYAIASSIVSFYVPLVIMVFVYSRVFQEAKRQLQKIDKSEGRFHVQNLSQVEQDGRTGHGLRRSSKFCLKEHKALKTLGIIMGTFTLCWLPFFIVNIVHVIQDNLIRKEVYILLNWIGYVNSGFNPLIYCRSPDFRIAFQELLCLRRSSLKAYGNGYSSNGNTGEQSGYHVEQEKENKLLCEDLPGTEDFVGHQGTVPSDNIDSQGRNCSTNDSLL
In short: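 Cells (CHO, stable ADRB2 overexpression) incubated 18-20hr at 37C; compounds added from DMSO; agonist mix (1nM isoproterenol, 100uM IBMX, 25uM Ro-20-1724) added; 0.5hr RT; d2-cAMP and anti-cAMP-cryptate added; 1hr RT; 665/615 nm read.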

[10] = molecular target: Beta-2 adrenergic receptor (Homo sapiens) (UniProt P07550); assay: Adrenergic beta2 receptor (ADRB2) small molecule agonists, cell-based qHTS assay (AID 1963593);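 also: CHO cells stably overexpressing human ADRB2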
In short: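 CHO cells stably over-expressing ADRB2 were plated overnight at 37C, then dosed with compounds plus a stimulation mix containing 100uM IBMX and 25uM Ro-20-1724 for 0.5hr at room temperature. cAMP was measured by HTRF competition, 1hr.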

[11] = molecular target: D(2) dopamine receptor (Homo sapiens) (UniProt P14416); assay: Dopamine D2 receptor (DRD2) small molecule antagonists, cell-based qHTS assay (AID 1963595; active = well fitted inhibition curve with a large enough effect in the signal ratio in the repeat runs, with a control signal flat; the % refers to the signal ratio)
Sequence of D(2) dopamine receptor (Homo sapiens) (P14416 whole entry, looked up): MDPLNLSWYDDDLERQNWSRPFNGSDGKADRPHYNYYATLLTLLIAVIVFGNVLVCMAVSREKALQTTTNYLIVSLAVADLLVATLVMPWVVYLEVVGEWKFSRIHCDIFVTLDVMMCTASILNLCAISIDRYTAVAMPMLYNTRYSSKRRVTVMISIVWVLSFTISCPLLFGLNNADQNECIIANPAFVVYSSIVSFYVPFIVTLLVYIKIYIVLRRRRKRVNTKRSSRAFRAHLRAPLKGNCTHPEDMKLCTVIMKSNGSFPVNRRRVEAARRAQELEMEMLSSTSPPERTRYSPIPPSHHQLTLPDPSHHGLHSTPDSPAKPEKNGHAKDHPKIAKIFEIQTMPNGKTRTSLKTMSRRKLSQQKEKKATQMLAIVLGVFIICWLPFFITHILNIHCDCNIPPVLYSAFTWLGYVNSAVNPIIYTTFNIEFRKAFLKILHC
In short: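 HTRF cAMP read-out at 665 and 620 nm emission (340 nm excitation). Antagonist mode: compounds were tested against 12 nM quinpirole in DRD2-HEK293 cells, with 200 nM NKH477 raising cAMP and 0.1 mM Ro20-1724 blocking its breakdown.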

[12] = p53 small molecule agonists, cell-based qHTS assay with rat liver microsomes: qHTS cell viability counter screen (AID 1963580); also: nearly all actives have a fitted effect of over 45% in size
In short: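 In HCT-116 cells carrying a p53 response element-bla reporter, compounds were metabolically activated in situ by rat liver microsomes with NADPH over 16 h. Cell ATP content then served as the cytotoxicity measure.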

[13] = p53 small molecule agonists, cell-based qHTS assay: qHTS cell viability counter screen (AID 1963581); also: nearly all actives have a fitted effect of over 45% in size; also: potency is read from the fitted curve at half-maximal effect
In short: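 HCT-116 p53RE-bla cells, 4,000/well, plated 5 h before compound pin transfer; 16 h at 37 C; bla substrate 2 h RT; then CellTiter-Glo, 30 min RT, luminescence.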

[14] = p53 small molecule agonists, cell-based qHTS assay (AID 1963582; active = well fitted activation curve with a large enough effect in the signal ratio in the repeat runs, not every such curve was filed as active; the % refers to the signal ratio)
In short: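 Reporter line: p53RE-bla. Pre-incubation 5 h, 37 C, 5% CO2; compound (DMSO, pin tool) 16 h, 37 C; B/G FRET substrate 2 h RT; fluorescence intensity read.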

[15] = molecular target: 5-hydroxytryptamine receptor 2A (Homo sapiens) (UniProt P28223); assay: 5-hydroxytryptamine receptor 2A (HTR2A) small molecule antagonists, cell-based qHTS assay (AID 1963586); also: nearly all actives have a fitted effect of over 45% in size
Sequence of 5-hydroxytryptamine receptor 2A (Homo sapiens) (P28223 whole entry, looked up): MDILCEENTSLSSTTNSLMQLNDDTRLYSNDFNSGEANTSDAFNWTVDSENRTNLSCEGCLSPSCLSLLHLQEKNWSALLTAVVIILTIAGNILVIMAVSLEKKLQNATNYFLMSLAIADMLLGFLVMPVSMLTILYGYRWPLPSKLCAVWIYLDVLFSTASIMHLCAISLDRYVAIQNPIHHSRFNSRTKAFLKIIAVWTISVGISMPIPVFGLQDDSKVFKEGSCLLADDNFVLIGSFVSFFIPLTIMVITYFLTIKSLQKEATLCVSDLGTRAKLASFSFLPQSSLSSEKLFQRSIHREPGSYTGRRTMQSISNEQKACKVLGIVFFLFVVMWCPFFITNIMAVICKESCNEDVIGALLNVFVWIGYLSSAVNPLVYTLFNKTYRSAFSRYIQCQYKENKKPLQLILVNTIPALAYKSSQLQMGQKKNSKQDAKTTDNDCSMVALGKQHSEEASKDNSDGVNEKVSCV
In short: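 Antagonist-mode intracellular calcium assay: DOI (4 nM) added after 5 min compound pre-incubation at room temperature to dye-loaded HTR2A-CHO cells. Fluorescence followed for 3 min, sampled every second.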

[16] = molecular target: 5-hydroxytryptamine receptor 2A (Homo sapiens) (UniProt P28223); assay: 5-hydroxytryptamine receptor 2A (HTR2A) small molecule agonists, cell-based qHTS assay (AID 1963587); also: nearly all actives have a fitted effect of over 30% in size
In short: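 HTR2A-CHO cells, plated 18 h at 37 C/5% CO2, dye-loaded 1 h at 37 C; compounds in DMSO added by pin tool (agonist mode). Intracellular calcium flux read as kinetic fluorescence on FDSS over 2 min at 1 s intervals.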

[17] = molecular target: Muscarinic acetylcholine receptor M1 (Homo sapiens) (UniProt P11229); assay: Cholinergic receptor muscarinic 1 (CHRM1) small molecule antagonists, cell-based qHTS assay (AID 1963588); also: nearly all actives have a fitted effect of over 40% in size
Sequence of Muscarinic acetylcholine receptor M1 (Homo sapiens) (P11229 whole entry, looked up): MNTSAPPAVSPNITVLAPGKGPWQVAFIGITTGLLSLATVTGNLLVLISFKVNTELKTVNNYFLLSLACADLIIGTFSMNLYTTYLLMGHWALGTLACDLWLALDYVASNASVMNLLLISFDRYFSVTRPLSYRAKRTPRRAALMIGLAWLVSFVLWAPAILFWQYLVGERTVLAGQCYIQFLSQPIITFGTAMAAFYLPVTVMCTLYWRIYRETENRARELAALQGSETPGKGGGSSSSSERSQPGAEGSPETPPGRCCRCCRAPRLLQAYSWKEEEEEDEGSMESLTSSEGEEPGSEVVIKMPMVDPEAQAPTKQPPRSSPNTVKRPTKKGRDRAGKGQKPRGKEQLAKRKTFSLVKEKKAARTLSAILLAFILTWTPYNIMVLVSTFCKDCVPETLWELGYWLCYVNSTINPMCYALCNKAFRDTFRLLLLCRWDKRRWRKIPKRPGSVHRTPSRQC
In short: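 CHRM1-CHO calcium-flux assay, antagonist mode. Cells were seeded 18 h, dye-loaded 1 h at 37 C and given compound for 5 min at RT, then acetylcholine was added at 50nM. FDSS fluorescence was read 3 min; 15 concentrations, three runs.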

[18] = molecular target: Muscarinic acetylcholine receptor M1 (Homo sapiens) (UniProt P11229); assay: Cholinergic receptor muscarinic 1 (CHRM1) small molecule agonists, cell-based qHTS assay (AID 1963589); also: nearly all actives have a fitted effect of over 35% in size
In short: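 Human M1 in stable CHO line; 18 h plating, 1 h dye load 37 C; cpd added (agonist mode); Ca2+ fluorescence kinetic read, 1 s intervals; 15 conc, 3 runs.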

[19] = cAMP Responsive Elements (CRE) small molecule antagonists, cell-based qHTS assay (AID 1963591; active = well fitted inhibition curve with a large enough effect in the signal ratio in the repeat runs, not every such curve was filed as active; the % refers to the signal ratio)
In short: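 Beta-lactamase reporter read by FRET substrate (LiveBLAzer B/G) after 2 h at room temperature. CRE-bla HEK293T cells had received compound plus 0.25 uM (final) NKH477 for 3 h at 37 °C.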

[20] = molecular target: D(2) dopamine receptor (Homo sapiens) (UniProt P14416); assay: Dopamine D2 receptor (DRD2) small molecule agonists, cell-based qHTS assay (AID 1963594); also: nearly all actives have a fitted effect of over 35% in size
In short: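 HEK293 cells stably expressing DRD2 were cultured 24 h at 37 C, then given Ro20-1724 (0.1 mM final) and compounds for 10 min at room temperature. NKH477 (200nM) was then added for 30 min. cAMP was read by HTRF.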

Measured: Potency

NC(CO)(CO)CO
inactive: [1] | [2] | [3] | [4] | [5] | [6] | [7] | [8] | [9] | [10] | [11]

COC(=O)c1cccnc1
not listed: [7]
inactive: all other assays above

CCCCCCCCCCCCO
inactive and 67.8 µM (active): [2]
not listed: [7] | [13] | [14]
inactive: all other assays above

Cc1cnc(NC(=O)C2=C(O)c3ccccc3S(=O)(=O)N2C)s1
not listed: [7] | [15] | [16] | [17] | [18]
inactive: all other assays above

c1cnc2c(c1)ccc1cccnc12
active: [1] 3.89 µM and 6.11 µM and 7.7 µM | [2] 9.69 µM | [7] 36.7 µM
not listed: [9] | [12] | [14] | [19]
inactive: all other assays above

c1ccncc1
not listed: [7] | [11]
inactive: all other assays above

O=C(OCc1ccccc1)c1ccccc1O
active: [2] 48.2 µM and 54.5 µM | [13] 45.8 µM
not listed: [7]
inactive: all other assays above

O=C(c1ccccc1)c1ccc(O)c(O)c1O
not listed: [9] | [12] | [14]
inactive: all other assays above
